# Compound activity (PubChem BioAssay)
# BAZ2B block: qHTS Assay for Inhibitors of BAZ2B; hit rate 4.4% among 360,000; AlphaScreen BAZ2B-H3K14Ac peptide displacement; Potency, µM (doses to about 114 µM), inactives show at the top dose activity change, negative = inhibition, usual class: inhibitors; AID 504333, 2011; Bromodomain adjacent to zinc finger domain protein 2B (Homo sapiens), Q9UIF8; also: potency is read from the fitted curve at half-maximal effect; % is scaled to controls: 0 for no effect and ±100 for the full control effect; nearly all actives have a fitted effect of over 60% in size
#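 Complex of BAZ2B and biotin-H3K14Ac (50 nM apiece) forms over 30 min at RT, then faces library compounds up to 110 uM for another 30 min; AlphaScreen beads added, 20 min dark incubation, luminescence read.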
# PI5P4K alpha inh: qHTS for Inhibitors of phosphatidylinositol 5-phosphate 4-kinase (PI5P4K); Phosphatidylinositol 5-phosphate 4-kinase type-2 alpha (Homo sapiens), P48426; PI5P4Kalpha enzyme, ADP-Glo luminescence, 60 min; hits give low values; max response, %; hit rate 1.2% among 330,000; active = max response of -50% or lower; inconclusive = between -30% and -50%; inactive = -30% or higher; also: value at the top dose of about 77 µM; % is scaled to controls: 0 for no effect and ±100 for the full control effect
# Target sequence (P48426 whole entry, looked up): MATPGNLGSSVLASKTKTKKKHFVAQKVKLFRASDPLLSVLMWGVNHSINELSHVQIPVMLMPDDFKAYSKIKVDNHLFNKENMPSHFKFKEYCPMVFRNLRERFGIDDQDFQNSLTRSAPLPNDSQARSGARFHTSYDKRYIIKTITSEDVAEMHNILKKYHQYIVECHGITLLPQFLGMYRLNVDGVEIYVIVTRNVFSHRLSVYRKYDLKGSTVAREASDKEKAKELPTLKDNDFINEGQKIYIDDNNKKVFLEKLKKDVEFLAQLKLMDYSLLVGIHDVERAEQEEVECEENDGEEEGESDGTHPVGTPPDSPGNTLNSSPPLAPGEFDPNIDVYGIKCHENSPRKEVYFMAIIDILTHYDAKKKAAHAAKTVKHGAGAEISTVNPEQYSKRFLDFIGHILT
#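 Reactions run in 0.038 M HEPES pH 7.4, 0.28 mM EGTA, 0.1% CHAPS and 5% DMSO, with PI5P4Kalpha, substrate, compound and 5 microM ATP final, one hour at room temperature. Readout is ADP-Glo luminescence.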
# GCN5L2 inh: qHTS Assay for Inhibitors of GCN5L2; Histone acetyltransferase KAT2A (Homo sapiens), Q92830; GCN5L2 HAT assay, ThioGlo1 CoA-SH fluorescence; Potency, µM (titrated, usually from 58.9 µM), inactives show at the top dose activity change, negative = inhibition, most hits filed as inhibitors; hit rate 0.21% among 390,000; AID 504327, 2011; also: potency is read from the fitted curve at half-maximal effect; % is scaled to controls: 0 for no effect and ±100 for the full control effect
#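 Enzyme at 20nM final was mixed with library compounds for 15 min at room temperature. Peptide H3(1-25) at 75uM, acetyl-CoA at 70uM and ThioGlo1 at 50uM were then added. Plates were read immediately and after 20 min (Ex340nm/Em540nm).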
# HP1b chromo inh: HTS for Inhibitors of HP1-beta Chromodomain Interactions with Methylated Histone Tails; AID 540317, 2011; Chromobox protein homolog 1 (Homo sapiens), P83916; hit rate 0.56% among 390,000; Potency, µM (titrated, usually from 114 µM), for inactives: top-dose activity change, negative = inhibition, usual class: inhibitors; AlphaScreen HP1-beta / biotin-H3K9me3 peptide binding; also: potency is read from the fitted curve at half-maximal effect; nearly all actives have a fitted effect of over 70% in size
# Target sequence (P83916 whole entry, looked up): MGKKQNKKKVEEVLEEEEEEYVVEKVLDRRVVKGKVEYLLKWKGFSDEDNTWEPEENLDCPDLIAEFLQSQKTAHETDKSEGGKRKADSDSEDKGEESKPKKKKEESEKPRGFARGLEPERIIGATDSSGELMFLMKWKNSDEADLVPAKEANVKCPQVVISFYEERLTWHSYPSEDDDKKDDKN
#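 Compound inhibition of the preformed complex between 50 nM HP1-beta and 50 nM biotinylated H3K9me3 peptide was read by AlphaScreen. Buffer was PBS pH 7.4 with 0.01% Tween-20. Incubations ran 30 min at room temperature, with 10 ug/mL donor/acceptor beads.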
# PLK1 PBD block: qHTS for Inhibitors of PLK1-PDB (polo-like kinase 1 - polo-box domain): Primary Screen; Plk1 PBD binding of FITC phosphopeptide, fluorescence polarization; Potency, µM, without a hit: max response, negative = inhibition, actives largely listed as inhibitors; hit rate 2.8% among 360,000; AID 720504, 2013; also: potency is read from the fitted curve at half-maximal effect; series mostly up to about 57 µM; % is scaled to controls: 0 for no effect and ±100 for the full control effect; nearly all actives have a fitted effect of over 65% in size
# JMJD2A Tudor: qHTS Assay for Inhibitors of JMJD2A-Tudor Domain. AlphaScreen JMJD2A-Tudor / H3K4me3 peptide binding. Potency, µM (top dose mostly 114 µM), for inactives: top-dose activity change, negative = inhibition, most hits filed as inhibitors. hit rate 4.4% among 390,000; also: potency is read from the fitted curve at half-maximal effect; % is scaled to controls: 0 for no effect and ±100 for the full control effect; nearly all actives have a fitted effect of over 50% in size
# Starred values were filed as active, the others as inactive; ? = inconclusive; . = no result given; [ ] = dose if it differs, or a comment. This is a sample that favours compounds with a hit; in the whole collection about 7% have one here. Unless noted, calls follow the shape of the dose curve; as a rule, active = well fitted curve in the direction sought with a large enough effect; inconclusive = small, poorly fitted or top-dose-only effect, or another doubt; inactive = no such curve, though single readings can be large; an effect the other way counts as inactive or inconclusive.
SMILES,BAZ2B block,PI5P4K alpha inh,GCN5L2 inh,HP1b chromo inh,PLK1 PBD block,JMJD2A Tudor
O=C(N/N=C/c1ccccn1)c1ccc(Cl)c(Cl)c1,-1%,.,-1%,.,.,.
Cc1ccc(CN2CCN(/N=C/c3cc([N+](=O)[O-])ccc3Cl)CC2)cc1,32µM*,-7,-6%,?,-3%,35µM*
Cc1nc(-c2cccc(NC(=O)Nc3ccc([N+](=O)[O-])cc3)c2)no1,?,.,?,-1%[57 µM],.,?
COc1ccc(N(C(=O)Cn2nnc3ccccc32)C(C(=O)NCc2ccco2)c2ccc(C)o2)cc1 (centres undefined),45µM*,4,-2%,-16%,-1%,-25%
O=C(NCc1ccc(Cl)nc1)c1csc(COCCO)n1,.,1,.,.,-2%,.
O=C(CNC(=O)c1cccc2ccccc12)OC(C(=O)Nc1cc(C(F)(F)F)ccc1Cl)c1ccccc1 (centres undefined),.,.,.,.,.,-10%
Cc1nc(S/C(=C/c2ccc(-c3cc(Cl)ccc3C)o2)C(=O)O)n[nH]1,-33%,-1,-7%,13%,?,45µM*
COc1ccc(S(=O)(=O)NCCS(=O)(=O)N2CCN(c3ccccc3F)CC2)cc1,0%,.,-11%,6%[57 µM],.,-15%
CCN1C(=O)C(C)C=C(C)C=C1C (centres undefined),.,2,.,.,-2%,.
CN(CC1COc2ccccc2O1)C(=O)CSc1ncnc2sccc12 (centres undefined),9%,-1,-1%,37%,1%,6%
COc1ccccc1CNc1nc(-c2ccco2)nn1S(=O)(=O)c1ccc(Cl)cc1,-32%,.,-12%,30%,.,-11%
Cc1cc2cc3c(cc2nc1SCc1ccc(C(=O)O)cc1)OCCO3,?,-5,2%,19%,30µM*,-33%
Cc1ccccc1CSc1nnc(-c2ccco2)n1Cc1ccco1,50µM*,.,-22%,-9%,-7%,?
COCCNC(=O)C(c1ccco1)N(C(=O)Cn1nnc2ccccc21)c1cc(C)ccc1C (centres undefined),0%,-22,0%,-11%,3.4µM*,-21%[11.4 µM]
CN(C)c1ccc(S(=O)(=O)NCC(=O)NCc2ccccc2)cc1[N+](=O)[O-],?,-3,-6%,-5%,12µM*,?
Cc1ccc(/C=N/NC(=O)CNC(=O)c2cccs2)o1,-16%,-1,2%,57%,-2%,-13%
CCCCNc1cc(N2CCN(C3CCCCC3)CC2)c2noc3c2c1C(=O)c1ccccc1-3,5µM*,.,1%,-22%,.,?
O=C(CSc1ccc(Cl)cc1)NC1CCCC1,7%,-2,-2%,28%,-3%,4%
Cc1ccc(-n2ncc(C(=O)NCc3ccc4c(c3)OCO4)c2C2CCN(C(=O)OC(C)(C)C)CC2)c(C)c1,-3%[57.1 µM],.,?,17%,.,-25%
Cc1[nH]c(=O)[nH]c(=O)c1S(=O)(=O)N1CCC(C(=O)NC(C)c2ccccc2)CC1 (centres undefined),7%,-4,1%,15%,34µM*,?
CC1=NN(C(=O)c2ccc(Cl)cc2)C(O)(c2ccccc2)C1 (centres undefined),50µM*,6,-6%,27%,8%,?
O=C(Nc1cc(S(=O)(=O)N2CCOCC2)ccc1OCC(F)(F)F)C1CCCC1,.,0,.,.,-3%,.
C/C(=N\OCC(=O)OCC(=O)N(C)c1ccccc1)c1ccc2c(c1)OCO2,79µM*,-1,-2%,35%,2%,5%
CC1OC(CCc2cccc(Cl)c2)Cc2[nH]c(=S)[nH]c(=O)c21 (centres undefined),.,-11,.,.,-15%,.
COc1ccc(-c2nn(-c3ccccc3)cc2/C=N/NC(=O)c2ccc3c(c2)OCO3)cc1,0%,.,-12%,.,.,.
SMILES,BAZ2B block,PI5P4K alpha inh,GCN5L2 inh,HP1b chromo inh,PLK1 PBD block,JMJD2A Tudor
c1ccc(C(c2ccccc2)N2CCN(C(c3ccccn3)c3nnnn3C3CCCC3)CC2)cc1 (centres undefined),1%,-5,-2%,16%,-12%,-20%
CCOC(=O)N1CCc2c(sc3[nH]c(=S)[nH]c(=S)c23)C1,-25%,-67*,1%,7%,?,-28%
O=C(O)CSCC(=O)N1CCN(S(=O)(=O)c2ccccc2)CC1,-22%,-6,-14%,4%,-10%,-11%
O=C(NCCN1CCc2ccccc2C1)C1CC(=O)N(C2CCCC2)C1 (centres undefined),?,.,-5%,14%,-3%,89µM*
O=C(O)c1ccc2c3c(cccc13)C(=O)N(c1ccccc1)C2=O,56µM*,-13,-17%,?,?,?
CCOc1ccccc1N1CCN(Cc2ccco2)CC1,50µM*,.,-6%,?,-6%,3.5µM*
CC(C)(C)C(CCl)C(=O)NN=C(c1ccccc1)c1ccccc1 (centres undefined),?,-1,-6%,49%,-17%,100µM*
O=C(C1CCCN(Cc2cc(Br)ccc2O)C1)N1CCCCC1 (centres undefined),50µM*,12,-4%,-7%,3%,7.9µM*
O=C(N/N=C/c1cccc(F)c1)c1cc(-c2ccco2)nc2ccccc12,6.3µM*,-88*,?,28µM*,11µM*,?
CCOc1ccc(CCNC(=O)c2sc3nc4n(c(=O)c3c2C)CCC4)cc1OCC,-10%,-3,-21%,27%,-1%,-17%
CC(=O)c1cccc(NC(=O)CCCOc2ccc(C)cc2)c1,6%,-5,0%,0%,-29%,-1%[57.1 µM]
Cc1cc(/C=N/NC(=O)c2c(Br)cnn2C)c(C)n1-c1cccc(Br)c1,28µM*,1,-19%,?,-8%,?
O=C(NNc1ccc(F)cc1F)c1cccs1,.,.,.,22%,.,-14%
O=C1/C(=C\c2ccc(O)cc2)SC(=S)N1Cc1ccccc1,50µM*,18,-17%,?,46%,?
COC(=O)C1=C(C)N(CCCC(=O)O)C(=O)NC1c1cccc2ccccc12 (centres undefined),.,-71*,.,46%,-1%,-4%
CCOc1ccc(-c2nnc(NC(=O)Cc3cc(OC)c(OC)c(OC)c3)o2)cc1,22µM*,4,1%,36%,-10%,28µM*
